Of roughly 8,800 targets only a part is listed; those with a hit were picked by preference. About 0.5% of all pairs of compound and target were hits. Values without a mark were called inactive.
How the values were obtained:
Assay in all cases: log2 fold change, soluble protein after heating vs DMSO (PISA); higher = thermal stabilisation; K562 lysate, 10 uM; active = over 0.2 and 3.5 SD of the protein, either way, in both replicates (recomputed)
[1] = compound: CS(=O)(=O)CCNCc1ccc(-c2ccc3ncnc(Nc4ccc(OCc5cccc(F)c5)c(Cl)c4)c3c2)o1 [lapatinib]
Outline: (§1)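 Thermal stability, expressed as log-two fold change relative to solvent controls, is given from duplicates. Crude K562 extract in PBS pH 7.4 with 1 mM MgCl2, at 1 mg/mL protein, was treated with 10 μM compound for 30 min and heated in aliquots for 3 min across 48°C-58°C. After pooling, adjustment to 0.5% NP-40 at 4°C and centrifugation at 21,000xg for 90 min, supernatant protein was measured by TMTpro 16plex LC-MS/MS with channel sums equalised.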

[2] = compound: CS(=O)(=O)N1CCN(Cc2cc3nc(-c4cccc5[nH]ncc45)nc(N4CCOCC4)c3s2)CC1 [pictilisib]
Outline: as §1

[3] = compound: C[C@@H](Oc1cc(-c2cnn(C3CCNCC3)c2)cnc1N)c1c(Cl)ccc(F)c1Cl [crizotinib]
Outline: as §1

[4] = compound: C[C@H](C1=CC=C(C=C1)C(=O)NC2=C3C=CNC3=NC=C2)N
Outline: as §1

[5] = compound: C[C@H](Nc1ncnc2nc[nH]c12)c1cc2cccc(Cl)c2c(=O)n1-c1ccccc1 [duvelisib]
Outline: as §1

[6] = compound: Cc1cc(Nc2cc(CN3CCOCC3)c3nc(C)c(Cc4ccc(Cl)cc4F)n3n2)n[nH]1 [gandotinib]
Outline: as §1

[7] = compound: Cc1cc(Nc2cc(N3CCN(C)CC3)nc(Sc3ccc(NC(=O)C4CC4)cc3)n2)n[nH]1 [tozasertib]
Outline: as §1

[8] = compound: Cc1ccc(-n2nc(C(C)(C)C)cc2NC(=O)Nc2ccc(OCCN3CCOCC3)c3ccccc23)cc1 [doramapimod]
Outline: as §1

[9] = compound: Cc1ccc(NC(=O)c2ccc(CN3CC[C@H](N(C)C)C3)c(C(F)(F)F)c2)cc1Nc1nccc(-c2cncnc2)n1 [bafetinib]
Outline: as §1

[10] = compound: Cc1cccc(CC(=O)N2CCc3c2ccc(-c2cn(C)c4ncnc(N)c24)c3F)n1
Outline: as §1

[11] = compound: Cc1cn(-c2cc(NC(=O)c3ccc(C)c(Nc4nccc(-c5cccnc5)n4)c3)cc(C(F)(F)F)c2)cn1 [nilotinib]
Outline: as §1

[12] = compound: Cc1nc(Nc2n[nH]c3c2CN(C(=O)N[C@H](CN(C)C)c2ccccc2)C3(C)C)c2sccc2n1
Outline: as §1

[13] = compound: Cc1nc(Nc2ncc(C(=O)Nc3c(C)cccc3Cl)s2)cc(N2CCN(CCO)CC2)n1 [dasatinib]
Outline: as §1

[14] = compound: Cc1ncc(-c2ccnc(Nc3ccc(S(C)(=O)=O)cc3)n2)n1C(C)C
Outline: as §1

[15] = compound: Cn1cc(-c2ccc3c(c2)CCN3C(=O)Cc2cccc(C(F)(F)F)c2)c2c(N)ncnc21
Outline: as §1

[16] = compound: Cn1cc(CNCC2CCN(c3ncc(C(=O)NO)cn3)CC2)c2ccccc21 [quisinostat]
Outline: as §1

[17] = compound: Cn1cncc1[C@@](N)(c1ccc(Cl)cc1)c1ccc2c(c1)c(-c1cccc(Cl)c1)cc(=O)n2C [tipifarnib]
Outline: as §1

[18] = compound: NC(=O)Nc1cc(-c2cccc(F)c2)sc1C(=O)N[C@H]1CCCNC1
Outline: as §1

[19] = compound: NC(=O)c1cnc(N[C@@H]2CCCC[C@@H]2N)nc1Nc1cccc(-n2nccn2)c1
Outline: as §1

[20] = compound: NC1(c2ccc(-c3nc4ccn5c(=O)[nH]nc5c4cc3-c3ccccc3)cc2)CCC1
Outline: as §1

Sequence of UniProt Q86WJ1 (Q86WJ1 whole entry, looked up): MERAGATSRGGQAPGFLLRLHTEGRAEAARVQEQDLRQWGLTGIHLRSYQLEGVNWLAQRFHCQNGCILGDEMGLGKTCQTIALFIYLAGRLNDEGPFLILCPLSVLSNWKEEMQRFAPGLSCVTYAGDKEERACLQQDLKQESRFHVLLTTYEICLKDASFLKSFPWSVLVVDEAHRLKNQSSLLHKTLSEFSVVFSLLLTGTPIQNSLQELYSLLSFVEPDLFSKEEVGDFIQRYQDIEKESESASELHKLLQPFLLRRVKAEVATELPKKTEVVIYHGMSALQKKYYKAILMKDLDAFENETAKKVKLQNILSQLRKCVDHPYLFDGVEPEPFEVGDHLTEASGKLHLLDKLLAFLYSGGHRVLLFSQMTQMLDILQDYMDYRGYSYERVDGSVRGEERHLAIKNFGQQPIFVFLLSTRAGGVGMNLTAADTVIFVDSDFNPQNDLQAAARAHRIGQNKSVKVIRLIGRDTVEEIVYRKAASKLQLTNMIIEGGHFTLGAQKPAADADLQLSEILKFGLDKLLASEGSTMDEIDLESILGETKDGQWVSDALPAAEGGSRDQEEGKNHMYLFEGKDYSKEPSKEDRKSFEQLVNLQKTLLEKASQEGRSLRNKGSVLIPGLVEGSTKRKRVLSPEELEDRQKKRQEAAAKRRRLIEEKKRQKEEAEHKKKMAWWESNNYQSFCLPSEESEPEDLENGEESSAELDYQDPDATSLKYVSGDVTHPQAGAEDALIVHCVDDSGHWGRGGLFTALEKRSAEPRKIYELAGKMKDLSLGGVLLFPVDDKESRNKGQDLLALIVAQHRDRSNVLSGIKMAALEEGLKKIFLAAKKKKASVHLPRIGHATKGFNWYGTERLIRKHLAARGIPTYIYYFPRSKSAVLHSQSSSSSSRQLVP
Sequence of UniProt P27708 (P27708 whole entry, looked up): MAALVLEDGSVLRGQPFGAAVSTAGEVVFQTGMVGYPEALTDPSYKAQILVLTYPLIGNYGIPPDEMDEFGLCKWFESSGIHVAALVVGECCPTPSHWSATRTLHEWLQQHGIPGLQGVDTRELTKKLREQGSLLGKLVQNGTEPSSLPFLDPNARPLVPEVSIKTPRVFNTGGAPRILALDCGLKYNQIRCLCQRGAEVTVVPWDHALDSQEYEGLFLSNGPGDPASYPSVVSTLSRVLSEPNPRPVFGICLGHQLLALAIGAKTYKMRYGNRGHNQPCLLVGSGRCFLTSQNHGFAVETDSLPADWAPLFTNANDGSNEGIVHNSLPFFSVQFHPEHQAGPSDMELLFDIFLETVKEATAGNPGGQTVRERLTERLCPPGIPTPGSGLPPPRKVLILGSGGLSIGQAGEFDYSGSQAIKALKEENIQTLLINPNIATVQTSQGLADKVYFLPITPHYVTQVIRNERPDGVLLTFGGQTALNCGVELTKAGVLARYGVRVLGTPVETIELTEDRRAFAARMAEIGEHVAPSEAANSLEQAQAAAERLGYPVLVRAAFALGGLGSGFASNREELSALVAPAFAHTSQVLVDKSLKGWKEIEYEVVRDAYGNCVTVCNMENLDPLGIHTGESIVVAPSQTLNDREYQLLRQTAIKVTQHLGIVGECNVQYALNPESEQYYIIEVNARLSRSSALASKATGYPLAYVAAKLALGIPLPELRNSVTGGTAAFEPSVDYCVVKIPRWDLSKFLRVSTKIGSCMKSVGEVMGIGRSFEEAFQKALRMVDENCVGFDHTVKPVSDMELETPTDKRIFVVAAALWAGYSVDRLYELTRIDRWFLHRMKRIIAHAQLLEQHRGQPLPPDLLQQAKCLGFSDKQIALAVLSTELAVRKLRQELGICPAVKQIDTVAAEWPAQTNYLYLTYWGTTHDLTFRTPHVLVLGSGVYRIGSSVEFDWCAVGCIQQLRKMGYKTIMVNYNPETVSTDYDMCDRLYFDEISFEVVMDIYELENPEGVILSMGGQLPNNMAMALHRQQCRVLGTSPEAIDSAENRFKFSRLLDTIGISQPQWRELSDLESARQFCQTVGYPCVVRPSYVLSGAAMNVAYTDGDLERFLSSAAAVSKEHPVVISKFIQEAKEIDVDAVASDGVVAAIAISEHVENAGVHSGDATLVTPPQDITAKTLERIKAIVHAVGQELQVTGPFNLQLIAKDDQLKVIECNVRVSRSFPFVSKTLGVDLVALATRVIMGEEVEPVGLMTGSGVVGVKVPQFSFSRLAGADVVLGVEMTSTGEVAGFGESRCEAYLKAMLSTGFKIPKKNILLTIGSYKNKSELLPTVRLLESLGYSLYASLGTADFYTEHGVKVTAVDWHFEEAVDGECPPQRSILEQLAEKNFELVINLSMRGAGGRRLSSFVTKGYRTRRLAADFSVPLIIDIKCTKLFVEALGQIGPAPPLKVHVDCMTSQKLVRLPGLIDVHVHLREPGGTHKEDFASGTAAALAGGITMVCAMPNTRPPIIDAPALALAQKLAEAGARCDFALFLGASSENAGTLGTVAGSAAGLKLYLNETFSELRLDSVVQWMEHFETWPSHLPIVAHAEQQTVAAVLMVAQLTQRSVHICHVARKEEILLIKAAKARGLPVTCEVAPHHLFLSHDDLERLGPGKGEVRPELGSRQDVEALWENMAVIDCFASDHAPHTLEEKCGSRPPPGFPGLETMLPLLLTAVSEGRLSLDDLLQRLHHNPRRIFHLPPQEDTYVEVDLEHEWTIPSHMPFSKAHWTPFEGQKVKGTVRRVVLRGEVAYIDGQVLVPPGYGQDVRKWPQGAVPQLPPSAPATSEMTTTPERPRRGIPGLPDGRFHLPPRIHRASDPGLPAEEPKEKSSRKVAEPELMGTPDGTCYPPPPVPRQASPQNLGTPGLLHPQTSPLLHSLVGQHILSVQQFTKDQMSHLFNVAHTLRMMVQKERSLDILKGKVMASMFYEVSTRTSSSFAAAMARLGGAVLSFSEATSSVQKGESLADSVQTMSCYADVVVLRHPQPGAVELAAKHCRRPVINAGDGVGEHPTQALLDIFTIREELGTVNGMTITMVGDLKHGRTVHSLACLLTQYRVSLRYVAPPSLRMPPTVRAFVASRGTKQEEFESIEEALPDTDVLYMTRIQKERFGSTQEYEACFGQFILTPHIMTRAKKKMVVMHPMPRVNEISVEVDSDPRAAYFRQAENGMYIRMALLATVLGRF
Sequence of UniProt P42574 (P42574 whole entry, looked up): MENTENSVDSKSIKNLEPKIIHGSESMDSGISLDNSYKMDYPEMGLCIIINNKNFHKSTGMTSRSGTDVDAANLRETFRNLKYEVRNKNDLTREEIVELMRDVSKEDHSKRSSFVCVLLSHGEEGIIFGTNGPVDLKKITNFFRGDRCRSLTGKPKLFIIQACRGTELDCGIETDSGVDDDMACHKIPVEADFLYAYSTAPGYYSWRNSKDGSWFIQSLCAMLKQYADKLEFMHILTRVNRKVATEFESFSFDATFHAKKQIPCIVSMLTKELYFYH
Sequence of UniProt O95352 (O95352 whole entry, looked up): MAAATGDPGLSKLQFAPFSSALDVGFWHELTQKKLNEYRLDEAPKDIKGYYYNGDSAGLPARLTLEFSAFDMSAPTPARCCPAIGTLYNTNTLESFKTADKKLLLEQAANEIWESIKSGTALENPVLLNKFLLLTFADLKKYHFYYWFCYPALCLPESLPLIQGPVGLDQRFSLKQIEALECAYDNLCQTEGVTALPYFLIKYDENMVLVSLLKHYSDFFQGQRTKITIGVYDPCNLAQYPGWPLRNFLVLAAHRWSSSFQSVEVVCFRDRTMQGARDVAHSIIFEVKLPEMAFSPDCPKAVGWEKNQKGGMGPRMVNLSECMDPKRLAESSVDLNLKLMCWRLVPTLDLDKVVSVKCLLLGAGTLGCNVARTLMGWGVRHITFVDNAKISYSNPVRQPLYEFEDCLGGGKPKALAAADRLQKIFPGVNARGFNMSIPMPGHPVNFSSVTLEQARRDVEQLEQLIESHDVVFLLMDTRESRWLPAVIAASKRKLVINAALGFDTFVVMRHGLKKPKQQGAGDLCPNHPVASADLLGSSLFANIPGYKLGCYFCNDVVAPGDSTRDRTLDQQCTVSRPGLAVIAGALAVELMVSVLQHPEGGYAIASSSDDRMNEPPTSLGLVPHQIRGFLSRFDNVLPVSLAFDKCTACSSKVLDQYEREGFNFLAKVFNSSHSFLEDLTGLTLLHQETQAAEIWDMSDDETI
Sequence of UniProt Q5BKX5 (Q5BKX5 whole entry, looked up): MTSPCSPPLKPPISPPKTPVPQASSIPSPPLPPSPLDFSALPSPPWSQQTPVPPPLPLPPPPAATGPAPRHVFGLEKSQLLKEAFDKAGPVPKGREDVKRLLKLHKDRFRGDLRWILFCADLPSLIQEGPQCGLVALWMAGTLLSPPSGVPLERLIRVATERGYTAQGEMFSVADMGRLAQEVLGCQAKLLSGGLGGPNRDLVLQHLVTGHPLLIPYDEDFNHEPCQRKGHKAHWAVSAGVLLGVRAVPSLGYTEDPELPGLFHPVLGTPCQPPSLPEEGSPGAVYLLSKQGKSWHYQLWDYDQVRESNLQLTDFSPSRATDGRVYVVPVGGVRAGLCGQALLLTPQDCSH
Sequence of UniProt Q8N7R7 (Q8N7R7 whole entry, looked up): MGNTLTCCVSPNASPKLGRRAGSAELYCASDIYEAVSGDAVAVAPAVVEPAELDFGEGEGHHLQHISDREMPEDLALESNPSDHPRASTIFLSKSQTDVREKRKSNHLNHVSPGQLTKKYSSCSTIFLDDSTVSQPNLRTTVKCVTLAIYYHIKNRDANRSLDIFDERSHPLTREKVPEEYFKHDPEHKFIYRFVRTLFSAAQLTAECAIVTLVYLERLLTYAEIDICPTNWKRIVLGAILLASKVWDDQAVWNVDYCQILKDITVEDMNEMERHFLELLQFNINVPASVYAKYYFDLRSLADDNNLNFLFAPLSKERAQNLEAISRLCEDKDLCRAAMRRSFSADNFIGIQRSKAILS
Sequence of UniProt Q12981 (Q12981 whole entry, looked up): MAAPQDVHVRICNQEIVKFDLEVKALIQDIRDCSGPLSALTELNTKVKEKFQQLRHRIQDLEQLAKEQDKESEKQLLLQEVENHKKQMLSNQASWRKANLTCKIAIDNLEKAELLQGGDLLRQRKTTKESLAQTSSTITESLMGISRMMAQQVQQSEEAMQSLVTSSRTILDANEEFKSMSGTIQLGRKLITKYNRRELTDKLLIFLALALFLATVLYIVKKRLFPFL

Target	log2 fold change [1]	log2 fold change [2]	log2 fold change [3]	log2 fold change [4]	log2 fold change [5]	log2 fold change [6]	log2 fold change [7]	log2 fold change [8]	log2 fold change [9]	log2 fold change [10]	log2 fold change [11]	log2 fold change [12]	log2 fold change [13]	log2 fold change [14]	log2 fold change [15]	log2 fold change [16]	log2 fold change [17]	log2 fold change [18]	log2 fold change [19]	log2 fold change [20]
CASP3 (UniProt P42574)	0.013	-0.021	0.001	0.249 (active)	0.007	-0.084	-0.016	0.005	0.107	-0.089	0.032	-0.024	0.053	0.023	0.008	-0.029	-0.033	0	-0.01	0.022
BRD4 (UniProt O60885)	0.044	0.015	-0.03	-0.06	0.013	0.019	-0.031	0.016	-0.024	-0.006	0.034	-0.009	-0.018	0.019	-0.001	-0.091	-0.019	0.013	-0.051	-0.008
C19orf54 (UniProt Q5BKX5)	-0.003	-0.089	-0.019	-0.011	-0.076	-0.046	-0.008	-0.036	-0.01	0.027	0.012	-0.006	-0.037	-0.016	0.006	0.006	-0.007	0.098	0.016	0.003
BLM (UniProt P54132)	-0.007	-0.068	-0.003	0.192	0.018	-0.267 (active)	0.057	0.018	-0.049	-0.251	-0.002	0.014	-0.013	0	0.048	0.109	0.041	-0.013	-0.025	0.018
CAD (UniProt P27708)	-0.023	-0.02	-0.038	-0.024	-0.011	-0.019	0	0.02	-0.052	0.07	0.004	0.013	-0.094	-0.001	0.038	-0.02	-0.005	0.023	-0.006	0.004
CCNYL1 (UniProt Q8N7R7)	0.018	-0.012	-0.015	-0.201	-0.003	0.085	0.052	-0.004	0.006	0.067	-0.001	-0.033	0.034	0.043	-0.003	-0.078	-0.08	0.008	0.075	-0.006
C15orf41 (UniProt Q9Y2V0)	-0.078	0.007	-0.033	0.03	0.059	0.002	0.102	-0.035	0.009	-0.017	-0.041	0	0.09	0.038	-0.036	-0.023	-0.014	0.076	0.024	0
BCKDK (UniProt O14874)	-0.056	-0.028	0.096	-0.038	-0.008	-0.095	-0.039	-0.033	0.012	-0.003	0.008	0.001	0.023	-0.061	0.058	0.094	-0.058	-0.092	-0.029	0.052
CHD1L (UniProt Q86WJ1)	-0.037	-0.045	-0.115	-0.011	0.013	-0.062	0.052	0.128	-0.055	0.038	-0.01	-0.012	-0.024	0	0.024	-0.114	0.032	0.111	0.028	-0.039
ATG7 (UniProt O95352)	0.006	-0.002	-0.015	-0.037	0	-0.035	-0.015	0.02	-0.024	0.006	0.02	-0.03	-0.026	-0.032	0.037	-0.039	0.03	0.058	0.01	-0.02
ATRIP (UniProt Q8WXE1)	-0.046	0.187	0.012	-0.034	-0.016	-0.056	0.097	0.001	-0.035	0.006	-0.014	-0.028	-0.059	0.071	0.045	-0.03	-0.049	-0.007	0.01	0.032
ATG4A (UniProt Q8WYN0)	-0.017	-0.02	-0.033	-0.061	-0.009	-0.025	0.044	0.008	-0.014	0.063	-0.022	0.018	-0.064	0.037	-0.038	-0.042	-0.015	0.096	-0.02	0
BRAT1 (UniProt Q6PJG6)	0.026	-0.013	-0.103	0	-0.001	-0.1	0.017	0.052	-0.014	0.038	0.031	-0.016	-0.046	0.01	0.046	-0.07	0	0.008	0.047	-0.017
BNIP1 (UniProt Q12981)	-0.007	0.018	-0.062	0.273	-0.059	-0.15	0.017	0.071	-0.019	-0.17	-0.004	-0.037	-0.005	-0.028	-0.045	-0.014	-0.046	-0.034	-0.033	0.057
ATG4B (UniProt Q9Y4P1)	0.012	-0.042	-0.087	0.114	0.01	-0.128	-0.013	0.004	-0.008	-0.059	0.045	0.001	-0.049	0.008	0.044	-0.055	-0.019	0.024	-0.05	0.005

Source: the supplement of paper PMC10849652
